Source: PubChem BioAssay (NCATS)
Inconclusive results are not listed. Activity calls are given as the source filed them. Calls come from the whole dose curve; as a rule, active = well fitted cell-killing curve with a large enough effect; inconclusive = small, poorly fitted or top-dose-only effect, or effect the other way; inactive = flat fitted curve, though single readings scatter.

Assays:
Assay in all cases: Primary qHTS to identify gynecologic anti-cancer compounds using libraries of approved drugs and bioactive compounds (AID 1345084); note: nearly all actives have a fitted effect of over 55% in size
Details in all cases: Gynecologic cancer cell panel viability, ATPlite luminescence, 48 h; series mostly up to 57.5 µM
[1] = tested on: PA-1
In short: (§1)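 Five-point cytotoxicity, 48 h drug exposure at 37 C, 5% CO2, on cells seeded 16 h beforehand. ATP content read by ATPlite luminescence.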

[2] = tested on: SKOV3
In short: as §1

[3] = tested on: Tov-21-G
In short: as §1

[4] = tested on: Tov112D
In short: as §1

Measured: Potency

CN1CCC[C@@H]1Cc1c[nH]c2ccc(Nc3ncccc3[N+](=O)[O-])cc12
inactive: all assays above

CC(=O)OC1CC(O)C2(C)C(CC(OC(C)=O)C3(C)C2CCC2(C)C(c4ccoc4)C(=O)C4OC423)C1(C)C (centres undefined)
inactive: all assays above

COC1CC(=O)C23C(=O)NC(CC(C)C)C2C(C)=C(C)C(OO)C3/C=C(\C)CCC(O)C1O (centres undefined)
inactive: all assays above

Cc1cn(C[C@H](N)C(=O)O)c(=O)n(Cc2cc(-c3ccccc3)sc2C(=O)O)c1=O
inactive: all assays above

C=CC(C)(C)c1[nH]c2cccc3c2c1C[C@@H]1[C@@H]3[C@@H](OC(C)=O)[C@H](C)CN1C
inactive: all assays above

Cn1ncnc1COc1nn2c(-c3c(F)cccc3F)nnc2cc1C1CCC1
inactive: all assays above

OCCCCC#Cc1cncc(OC[C@@H]2CCN2)c1
inactive: all assays above

CN(C(=O)Cc1ccccc1)C(CN1CCCC1)c1ccccc1 (centres undefined)
inactive: all assays above

COc1cc(CCNCc2ccccc2O)c(OC)cc1C#N
inactive: all assays above

COCC1OC(=O)c2coc3c2C1(C)C1=C(C3=O)C2CCC(=O)C2(C)CC1O (centres undefined)
inactive: all assays above

C[C@H]1C(=O)O[C@H]2[C@H](O)[C@]34C5OC(=O)[C@]3(O[C@@H]3OC(=O)[C@H](O)C34[C@H](C(C)(C)C)[C@H]5O)C12O (some centres undefined)
inactive: all assays above
